Results on 36 molecules are retold here after PubChem BioAssay (NCI).

Values joined by “and” are separate entries in the source; they are usually repeats but may differ in a detail not shown here. Identical values can stand only once. Compounds without any hit were thinned out: in the full panel of roughly 83,000, 20% have a hit.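 For each line, cells grew in 96-well plates with the test compound present at a single concentration for 48 hours.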 A number with no mark means an inactive call. Active and inactive are the calls of the source. How the source made its calls: active means growth percent below 10; inactive means the rest.

In this assay the test system is HL-60(TB) leukemia. The assay is described as follows: NCI-60 one-dose screen, 48 h (100 = growth as untreated, 0 = no growth, -100 = all killed). The settings on record: 10 µM unless noted.
As for `Nc1nnc(-c2c[nH]c3ncc(Br)cc23)c(-c2c[nH]c3ccc(Br)cc23)n1`, the growth is 11.2%.
`COc1ccc(C(=O)c2cc(C(C)=O)c3c(C)cc(C)cn23)cc1`: the growth is 78%.
`Cc1ccc2c(c1)nc(-c1ccccc1)n2CC(=O)N=Nc1c(O)[nH]c2ccc(Br)cc12`: the growth was 7.86% (active).
`N#Cc1c(-c2ccc(F)cc2)nc(SCc2ccccc2)nc1N1CCNCC1`: the growth was -14.7% (active).
Turning to `Cn1cc(-c2cc(N)n3nc(-c4c[nH]c5ccccc45)cc3n2)c2cc(F)ccc21`, the growth was 7.1% (active).
`O=C(Nc1cccc(-n2cnc3cc(-c4ccc(O)cc4)ccc32)c1)C1CC1`: the growth is -16.7% (active).
Regarding `Nc1nc(Nc2ccc(Cl)cc2)nn1Cc1cccc(Br)c1`, the growth was 34.5%.
Take `CC(=O)Nc1cccc(-n2c(COc3ccc(I)cc3)nc3ccccc32)c1`: the growth was 116% and 92.8%.
The result for `CC(C)CSc1nc(NCCc2c[nH]c3ccccc23)c(C#N)c(-c2ccccc2)n1` reads 60.7%; that for `Cc1ccc([N+](=O)[O-])c(C(=O)Nc2ccc(-c3ccc4c(c3)NC(=O)/C4=C\c3ccc[nH]3)cc2)c1`, 49.5%.
In the case of `CC(=O)c1c(N)c(C#N)cn1-c1ccc(Cl)cc1Cl`, the growth is 102%.
`O=C(NC(=S)N1CCN(c2ncnc3c2cnn3-c2ccccc2)CC1)c1ccc(F)cc1`: the growth was 64.8%.
Take `Cn1cc(/C=C(/SS/C(=C/c2cn(C)c3cccc(C(=O)O)c23)C(=O)O)C(=O)O)c2c(C(=O)O)cccc21`: the growth is 99.2%.
For the molecule `Brc1ccc(N/N=C/c2c[nH]c3ccc(Br)cc23)nc1`, the growth was -17.2% (active).
As for `CC(=O)Nc1ccc(-n2cnc3cc(-c4ccc(O)cc4)ccc32)cc1C(F)(F)F`, the growth was 4.45% (active).
`C/C(=N/O)c1ccc(NC(=O)CSc2nnc(-c3ccc4nc(-c5ccc(Cl)cc5)[nH]c4c3)o2)cc1`: the growth was 81.8%.
On to `Cc1cc2nc3c4ccccc4n(CCNCCN(C)C)c3nc2cc1C`, for which the growth was -0.721% (active).
`Cn1cc(-c2cc(N)n3nc(-c4c[nH]c5ccccc45)cc3n2)c2cccnc21`: the growth is -70.9% (active).
For `Cc1noc2c(Cc3ccccc3)nn(CC(=O)N/N=C/c3ccc(Cl)cc3)c(=O)c12`, the growth is 103%.
The result for `Cc1ccc2c(N)c(C(=O)Nc3ccc(-c4ccccc4)cc3)sc2n1` reads 38.7%.
Take `CC1=C(C(=O)Nc2ccccc2)C(c2ccc3ccccc3c2)n2c(nc3ccccc32)N1` (stereo unspecified): the growth was 57.4%.
On to `C=C1CC[C@@H]2[C@]3(C)COC(c4cn[nH]c4-c4ccc(F)cc4)O[C@@H]3CC[C@@]2(C)[C@@H]1C/C=C1/C(=O)OCC1O` (stereo partly specified), for which the growth is -21.7% (active).
For `COc1cc(NC(=O)c2cccc(C3CCc4c(cc(OC)c(OC)c4OC)O3)c2)cc(OC)c1OC` (stereo unspecified), the growth was 4.25% (active).
In the case of `FC(F)(F)c1cc2c(Cl)ncnc2n1CCC1CCOCC1`, the growth is -59.6% (active).
Consider `O=C(Cn1nc(-c2ccccc2)ccc1=O)NN1C(=O)c2ccccc2C1=O`, for which the growth is 101%.
The result for `Cc1ccc([C@H]2C(C(=O)c3ccc(Cl)cc3)C3(N[C@@H]2c2ccccc2)C(=O)Nc2ccc(Br)cc23)cc1` (stereo partly specified) reads 35.1%; that for `COC(=O)CSC1=C(C)C(=O)C(OC)=C(OC)C1=O`, 45.9%; that for `N#Cc1c(-c2ccc(Cl)cc2)nc2n[nH]c(-c3ccc(Cl)cc3)c2c1-c1ccc(C(F)(F)F)cc1`, 1.12% (active).
With `O=C(/C=C/c1ccc(O)c(O)c1)NC1CCOC1O` (stereo unspecified), the growth was 99.1%.
As for `COc1ccc(NCc2cn(-c3ccc(C(=O)O)cc3)nc2-c2ccc(F)cc2)cc1C(F)(F)F`, the growth was 49.9%.
Consider `Cc1cccc(-c2nc(Nc3cccc(S(N)(=O)=O)c3)c3ccccc3n2)c1`, for which the growth was 44.9%.
Take `COc1ccc([C@H]2C(C(=O)c3ccc(Cl)cc3)C3(N[C@@H]2c2ccccc2)C(=O)Nc2ccc(Br)cc23)cc1` (stereo partly specified): the growth is 15.3%.
Take `COC1=C[C@]23CCC(=O)N2CCc2cc4c(cc2[C@@H]3[C@@H]1OC(=O)[C@H](C)O)OCO4`: the growth is -28.6% (active).
On to `CCOC(=O)C1=C(N)N(c2ccccc2)C2=C(C(=O)CC(C)(C)C2)C1c1ccc([N+](=O)[O-])cc1` (stereo unspecified), for which the growth is 92.9%.
As for `COc1ccc2c(c1)C(Sc1ccc(Cl)cc1)c1c(nc(N)c(C#N)c1N)O2` (stereo unspecified), the growth was 44.8%.
As for `O=C(Nc1nc2ccc([N+](=O)[O-])cc2s1)Nc1cc(Cl)ccc1I`, the figure is -47.7% (active).
